Reference: PubChem BioAssay (NCATS)
Results filed as inconclusive are left out. Calls of active or inactive are those of the source. The call rests on the fitted dose curve; in most records, active means well fitted inhibition curve with a large enough effect; inconclusive means small, poorly fitted or top-dose-only effect; inactive means no such curve, though single readings can be large or run the other way.

Test: Primary qHTS for small molecule stabilizers of the endoplasmic reticulum resident proteome: Secreted ER Calcium Modulated Protein (SERCaMP) assay (AID 1508630)
Details: SH-SY5Y GLuc-SERCaMP (Gaussia luciferase released on ER calcium loss) secretion, thapsigargin, luminescence; series mostly up to 38.4 µM
Source text: Assay Provider: Brandon K. Harvey Ph.D.
National Institute on Drug Abuse, National Institutes of Health, Baltimore, MD
Endoplasmic reticulum (ER) dysregulation is associated with human pathologies including neurodegenerative, cardiovascular, muscular, and diabetic conditions. Maintenance of ER calcium is critical for functions of the ER and its depletion can lead to loss of ER resident proteins, in a process termed exodosis. Therapeutic compounds capable of attenuating the redistribution of ER proteins under pathological conditions may slow or stop disease progression. To identify such compounds, we performed a quantitative high-throughput screen (qHTS) using the SERCaMP assay, which monitors secretion of ER resident proteins triggered by calcium depletion.
SERCaMP was initially developed as a reporter of ER calcium homeostasis using a Gaussia luciferase with a modified signal peptide and carboxy-terminus (GLuc-SERCaMP), modifications that confer secretion of the reporter in response to ER calcium depletion (Henderson et al., 2014). The assay was used to screen 9,501 compounds, including a collection of drugs approved by the FDA (US), EMA (EU), NHI (Japan), and HC (Canada) regulatory agencies (Huang et al., 2011). Since the SERCaMP reporter reflects the exodosis phenomenon (Trychta et al., 2018a), compounds identified in the screen have the potential to prevent exodosis by different mechanisms such as stabilizing ER calcium or augmenting ERS retrieval.
1. Henderson, M.J., Wires, E.S., Trychta, K.A., Richie, C.T., and Harvey, B.K. (2014). SERCaMP: a carboxy-terminal protein modification that enables monitoring of ER calcium homeostasis. Mol Biol Cell 25, 2828-2839.
2. Huang, R., Southall, N., Wang, Y., Yasgar, A., Shinn, P., Jadhav, A., Nguyen, D.T., and Austin, C.P. (2011). The NCGC pharmaceutical collection: a comprehensive resource of clinically approved drugs enabling repurposing and chemical genomics. Sci Transl Med 3, 80ps16.
3. Trychta, K.A., Back, S., Henderson, M.J., and Harvey, B.K. (2018a). KDEL Receptors Are Differentially Regulated to Maintain the ER Proteome under Calcium Deficiency. Cell Rep 25, 1829-1840 e1826.
SEQUENCE No. (1, 2, 3, etc.); […] (e.g., Cells, Incubation, Reagent, etc.); VALUE and DESCRIPTION.
1; Reagent; 5 uL; 1000 SH-SY5Y cells per wells
3; Compound; 23 nL; Control inhibitor / compound library
5; Reagent; 100 nM; Thapsigargin
7; Reagent; 1 uL; 0.5x coelenterazine
8; Detection; Luminescence; ViewLux imaging system
NOTES (numbers refer to sequence above)
1; SH-SY5Y human neuroblastoma cells stably expressing GLuc-SERCaMP (SH-SY5Y-GLuc-ASARTDL) cells were seeded in 1,536 well white tissue culture treated plates (Corning, Cat# 7464) in DMEM-high glucose-sodium pyruvate (ThermoFisher Scientific, Cat #10569) supplemented with 10% bovine growth serum (Hyclone), 10 U/ml penicillin (Gibco), 10 ug/ml streptomycin (Gibco), and 20 mM HEPES.
2; Assay plates were incubated for 5 hour at 37C in a humidified incubator containing 5% CO2.
3; qHTS libraries (23 nl, final concentrations of 1.53 uM, 7.67 uM, 38.3 uM) or controls (neutral control: DMSO, positive control: dantrolene) were added using a Kalypsis pin-tool Robotic System equipped with 1536 pinheads.
4; Cells were then incubated for 16 hours at 37C, 5% CO2.
5; Thapsigargin was added at 100 nM to deplete ER calcium stores.
6; Cells were incubated for 4 hour (37 °C, 5% CO2)
7; Gaussia luciferase in the medium was measured by adding 1 ul of 0.5x coelenterazine (final concentration 0.07x) prepared in Gaussia Luciferase Glow Assay Buffer (Pierce), without addition of the Cell Lysis Buffer Reagent.
8; Luminescence was measured using a ViewLux […] CCD imaging system (Perkin Elmer) equipped with clear filters. […] The same controls were also used for the calculation of the Z' factor, a measure of assay quality control, as previously described (Zhang et al., 1999). […]

Potency, inactive:
CC(=O)O[C@@H]1CC2C(C)(C)C(=O)C=C[C@]2(C)C2CC[C@]3(C)C(=CC[C@H]3C3CO[C@@H](C(C)(C)O)[C@H](O)C3)[C@@]21C (stereo not given in full)
C=C1C[C@H](OC(=O)C(C)(O)CCl)C2C(=C)C(=O)O[C@@H]2C2C1C[C@H](O)[C@]2(O)CCl (stereo not given in full)
COc1cccc(Nc2ncc3nc(C)c(=O)n(CCc4ccccc4)c3n2)c1
COc1ccc(-n2c(=O)c(-c3cccs3)nc3cnc(N4CCOCC4)nc32)cc1
Cc1noc(C)c1-c1cc(N2CCN(C)CC2)ncn1
O=C1CCCC2[C@@H]3CCC[N@+]4([O-])CCC[C@H](CN12)C34 (stereo not given in full)
O=C(c1cnccn1)N1CCC[C@@]2(CCN(c3ncccn3)C2)C1
Cn1c(=O)cnc2cnc(Oc3ccccc3)nc21
C/C=C(\C)C(=O)O[C@H]1C[C@@]2(C)CCC(C(C)C)C2(O)CC[C@@]1(C)O (stereo not given in full)
O=C(c1csnn1)N1CCC2(CC1)CCN(c1ncccn1)CC2
CN(C)c1ncc2ncc(=O)n(C[C@H]3CCCO3)c2n1
COc1ccc(-n2c(=O)c(C)nc3cnc(OC)nc32)cc1
CN1CCN(c2cc(-c3ccc(N(C)C)cc3)ncn2)CC1
FC(F)(F)c1ccccc1-c1nc(NCCN2CCOCC2)c2ccccc2n1
CC(=O)C1(C)CC2(CC(C)(C)OC2=O)C(=O)O1 (stereo not given)
Cc1cccc(CNc2ncncc2-c2cccc(C#N)c2)c1
CCNc1ncc2nc(C)c(=O)n(CCC#N)c2n1
CC(C)(O)[C@@H]1CCC[N+]2(C)CCCC[C@H]12 (stereo not given in full)
COc1cccc(Cn2c(=O)c(-c3ccc(F)cc3)nc3cnc(OC)nc32)c1
CCNc1ncc2nc(C)c(=O)n(Cc3ccc(F)cc3)c2n1
Cc1nc2cnc(Nc3ccccc3)nc2n(C2CC2)c1=O
Cc1cnc(CNc2ncnc3ccc(-c4c(C)noc4C)cc23)cn1
CN1CCN(c2ncc3ncc(=O)n(C[C@H]4CCCO4)c3n2)CC1
O=C(Oc1ccccc1)N1CCC[C@@]2(CCN(c3ncccn3)C2)C1
COc1ccc(C(=O)N2CCC3(CCN(C)CC3)CC2)cc1
Cc1ccccc1-c1nc(NCc2cccs2)c2ccccc2n1
COc1ccccc1CNc1cc(-c2c(C)noc2C)ncn1
COc1ccc(C(=O)N(O)c2ccccc2)cc1
Cc1nc2cnc(Oc3ccccc3)nc2n(C)c1=O
COC(C)C(C(=O)OCC1=CCN2CC[C@H](O)[C@@H]12)C(C)C (stereo not given in full)
Cc1nc2cnc(OCc3ccccc3)nc2n(C)c1=O
O=c1c(-c2cc(F)cc(F)c2)nc2cnc(N3CCOCC3)nc2n1C[C@H]1CCCO1
Cc1ccccc1-c1cc(NCc2ccccc2)ncn1
Cn1cccc1C(=O)N1CCC2(CC1)CCN(c1ccccc1)CC2
COCC(=O)N1CCC2(CC1)CCN(C(=O)Nc1cccc(F)c1)CC2
O=C(c1ccncc1)N1CCC2(CC1)CCN(c1ccccc1)CC2
CCOC(=O)c1ncc2[nH]c3cccc(OC(C)C)c3c2c1C
Clc1ccccc1-c1ccc2ncnc(N3CCNCC3)c2c1
Cn1cccc1C(=O)N1CCC[C@@]2(CCN(Cc3ccc(C#N)cc3)C2)C1
CCCc1c(OCC(O)COc2ccc3c(=O)cc(C(=O)O)oc3c2CCC)ccc(C(C)=O)c1O (stereo not given)
